# TDP1 cell noCPT = qHTS for Inhibitors of human tyrosyl-DNA phosphodiesterase 1 (TDP1): qHTS in cells in absence of CPT | DT40 Tdp1-/- hTDP1 cells, no CPT, ATP luminescence, 48 h | Potency, µM (doses to about 46.2 µM), inactives show at the highest dose activity change, negative = growth inhibition, usual class: inhibitors | 15% of 420,000 active | AID 686978, 2013; further: potency means the concentration at half of the fitted maximal effect; on the % scale 0 is the no-effect control and ±100 the full control effect; nearly all actives have a fitted effect of over 55% in size
#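 No-CPT arm: Tdp1-/-;hTDP1 DT40 cells (400/well) plus compounds, incubated ≥48 hr at 37 °C. Readout CellTiter-Glo luminescence.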
# TGFb inhibitor = qHTS for Inhibitors of TGF-b; HepG2 CAGA-GFP TGF-b/SMAD3 reporter, GFP fluorescence, 18 h; TGF-beta stimulated, 500 pg/mL final; Potency, µM (series often up to 46.1 µM), for inactives: top-dose activity, negative = inhibition, most hits filed as inhibitors; AID 588855, 2011; 1.2% of 410,000 active; further: potency means the concentration at half of the fitted maximal effect; on the % scale 0 is the no-effect control and ±100 the full control effect; nearly all actives have a fitted effect of over 65% in size
#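 First, reporter cells (HEPG2 CAGA-GFP) rested 2 h at 37 degrees C. Next, compounds were pinned in and TGF-beta added to 500 pg/mL final. After 18 h, GFP was imaged per cell and summed per well.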
# IL-1B inflam inh = qHTS for Inhibitors of Inflammasome Signaling: IL-1-beta AlphaLISA Primary Screen. THP-1 LPS/ATP IL-1B secretion, AlphaLISA, 16 h; hits give low values. activity change, % at 57.5 µM. 4.7% of 360,000 active. AID 743279, 2014; in the data active means activity change below about -50%; inconclusive means mostly about -30% to -49%; further: on the % scale 0 is the no-effect control and ±100 the full control effect
#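 THP-1 cells pretreated 1 hr with compounds (up to 57.5 uM final), then stimulated with LPS (250 ng/mL final) plus ATP (1.25 mM final); secreted IL-1B measured by AlphaLISA after 16 hr, decreased signal indicating inhibition.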
# HepG2 tox = qHTS for Inhibitors of TGF-b: Cytotox Counterscreen; HepG2 CAGA-GFP viability, ATP luminescence, 18 h; Potency, µM (titrated, usually from 46.1 µM), without a hit: top-dose activity change, negative = cytotoxicity, usual class: cytotoxic; 0.76% of 410,000 active; further: potency means the concentration at half of the fitted maximal effect
#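 HepG2 CAGA-GFP cells (1000/well, DMEM with 1% FBS) received compound, then TGF-beta at 500 pg/mL final, and were incubated 18 hours at 37 degrees C. Viability was read by CellTiter-Glo luminescence. Media-only wells were set as complete cell-killing and DMSO as no toxicity.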
# TDP1 cell CPT = qHTS for Inhibitors of human tyrosyl-DNA phosphodiesterase 1 (TDP1): qHTS in cells in presence of CPT | chicken DT40 Tdp1-/-;hTDP1 cells + 20 nM CPT, ATP luminescence, 48 h | Potency, µM (titrated, usually from 46.2 µM), without a hit: top-dose activity change, negative = growth inhibition, usual class: inhibitors | 12% of 420,000 active | AID 686979, 2013; further: potency means the concentration at half of the fitted maximal effect; on the % scale 0 is the no-effect control and ±100 the full control effect; nearly all actives have a fitted effect of over 55% in size
#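 Cell growth measured by CellTiter-Glo luminescence after a minimum 48 h, 37 C compound exposure with 20 nM CPT in Tdp1-knockout DT40 cells stably expressing hTDP1, seeded 400/well; qHTS titration format.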
# TDP1 inh = qHTS Assay for Inhibitors of Tyrosyl-DNA Phosphodiesterase (TDP1) | Tyrosyl-DNA phosphodiesterase 1 (Homo sapiens), Q9NUW8 | recombinant TDP1, AlphaScreen DNA substrate cleavage | Potency, µM (series often up to 130 µM), for the others: at the highest dose activity change, negative = inhibition, usual class: inhibitors | 0.28% of 350,000 active; further: potency means the concentration at half of the fitted maximal effect; on the % scale 0 is the no-effect control and ±100 the full control effect; nearly all actives have a fitted effect of over 40% in size
# Target sequence (Q9NUW8 whole entry, looked up): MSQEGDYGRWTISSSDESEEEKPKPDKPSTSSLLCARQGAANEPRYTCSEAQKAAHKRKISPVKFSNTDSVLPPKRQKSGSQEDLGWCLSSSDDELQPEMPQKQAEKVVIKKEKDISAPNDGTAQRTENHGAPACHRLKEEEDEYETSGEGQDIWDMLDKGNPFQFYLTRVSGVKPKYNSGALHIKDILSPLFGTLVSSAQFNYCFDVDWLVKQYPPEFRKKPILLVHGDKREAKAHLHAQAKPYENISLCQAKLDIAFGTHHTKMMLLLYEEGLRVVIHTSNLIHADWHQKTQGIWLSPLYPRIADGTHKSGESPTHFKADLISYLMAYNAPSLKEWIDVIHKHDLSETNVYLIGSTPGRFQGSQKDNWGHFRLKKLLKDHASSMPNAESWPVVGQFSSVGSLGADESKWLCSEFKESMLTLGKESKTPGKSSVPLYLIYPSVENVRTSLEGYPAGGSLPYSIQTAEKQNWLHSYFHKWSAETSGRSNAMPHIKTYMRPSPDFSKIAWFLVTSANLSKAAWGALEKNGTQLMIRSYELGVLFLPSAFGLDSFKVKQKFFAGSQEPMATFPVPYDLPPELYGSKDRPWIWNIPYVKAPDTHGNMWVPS
#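 Tdp1 1 nM final; 15 min RT w/ cpd; substrate 15 nM, 5 min; beads 10 ug/ml, 10 min; AlphaScreen read. Neg ctrl: no enzyme.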
# Numbers without * were called inactive; ? = inconclusive; / = no result given; [ ] = remark or other dose. This is a sample that favours compounds with a hit; in the whole collection about 18% have one here. Unless noted, the call rests on the fitted dose curve; in most records, active means well fitted curve in the direction sought with a large enough effect; inconclusive means small, poorly fitted or top-dose-only effect, or another doubt; inactive means no such curve, though single readings can be large; an effect the other way counts as inactive or inconclusive.
SMILES,TDP1 cell noCPT,TGFb inhibitor,IL-1B inflam inh,HepG2 tox,TDP1 cell CPT,TDP1 inh
O=C1C(=O)c2ccccc2C([O-])=C1[n+]1ccccc1,10.5%,1.8%,21.4,-2.5%,-26.6%,-2.4%
CCCCCCCCN1C(=O)[C@H](CC(=O)NCc2cccs2)C[C@@]2(C(=O)OC)CCCCC=C12,14.6µM*,/,-22.3,/,16.4µM*,/
O=C(CSc1ccc2nnc(-c3ccncc3)n2n1)N1CCc2ccccc21,/,/,/,/,/,2.1%
CCc1noc(-c2ccc(NCc3ccccc3)c([N+](=O)[O-])c2)n1,18.4µM*,-20.1%,/,-14.2%,23.1µM*,5.7%
O=C(c1cc(COc2cccc3cnccc23)on1)N1CCCC(CCCO)C1 (stereo not given),0.651µM*,-5.2%,?,-8.5%,1.16µM*,1.3%
CNC(=O)NC(=O)C(C)OC(=O)c1c2c(nc3ccccc13)/C(=C/c1cccs1)CC2 (stereo not given),18.4µM*,?,-4.4,11.4%,20.6µM*,0.0%
O=c1[nH]nc(CNc2ccc(OC(F)(F)F)cc2)c2ccccc12,18.4µM*,?,11.7,-34.6%,20.6µM*,2.4%
O=C(NCc1ccc2c(c1)OCO2)c1ccc(Cl)c(S(=O)(=O)N2CCOCC2)c1,-26.8%,1.2%,-9.5,-7.3%,?,2.3%
COc1ccc(C2Oc3ccccc3C3=C2C(c2cccs2)n2ncnc2N3)cc1 (stereo not given),23.1µM*,5.5%,-15.0,-20.2%,20.6µM*,-8.1%
Cc1ccc(NC(=O)CCC(=O)N/N=C/c2ccc(O)cc2O)cc1,16.4µM*,0.0%,175.1,-18.0%,14.6µM*,/
O=C(N/N=C/c1cccc2ccccc12)c1ccccc1Cl,-3.7%,4.1%,-51.4*,-9.7%,-7.2%,/
CN(C)c1ccc(Nc2cc(Cl)ncn2)cc1,-12.8%,-1.7%,8.4,-13.5%,?,/
CC(C)n1nnc(-c2ccc(OCc3ccccc3F)cc2)n1,28.6%,-12.2%,0.0,-23.0%,-5.0%,/
O=C(Cc1cc(=O)[nH][nH]1)N/N=C/C=C/c1ccccc1,29.1µM*,6.1%,?,-20.1%,?,13.9%
CCCCn1nnnc1SCC(=O)c1cc(Cl)ccc1OC,-14.6%,-3.5%,-57.3*,-4.9%,-15.5%,-11.8%
O=C(CC1Sc2ncnn2C1=O)Nc1ccccc1 (stereo not given),14.6µM*,?,-6.1,11.3%,7.31µM*,/
Cc1cc(C)c(C)c(S(=O)(=O)NCC(=O)NCC2CCCCC2)c1C,?,-9.3%,-17.5,-11.1%,-4.9%,8.1%
c1ccc(-n2cnnn2)cc1,-1.9%,/,/,/,-4.2%,/
COc1cccc(NC(=O)Cn2cc(C(=O)c3ccc(C)cc3)c(=O)c3cc(OC)ccc32)c1,?,?,/,-8.9%,?,?
Cc1cc(C)nc(/N=C(\N)Nc2ccc(C)c([N+](=O)[O-])c2)n1,13µM*,?,-111.5*,-34.4%,10.3µM*,2.0%
CCOc1ccc(-n2c(SCC(=O)O)nc3sc4c(c3c2=O)CCCC4)cc1,2.1%,-6.6%,6.5,1.3%,17.4%,1.4%
COC(=O)c1[nH]c2ccc(C)cc2c1NC(=O)CN1CCN(Cc2ccccc2)CC1,25.9µM*,0.0%,-1.2,-52.6%,18.4µM*,4.9%
CCN(CC)c1ccc(C(=O)NNC(=O)C2CSC3(C)CCC(=O)N23)cc1 (stereo not given),4.3%,-0.4%,-12.9,-7.5%,-3.6%,1.9%
CCOCCc1nnc(NC(=O)CS(=O)(=O)c2ccc(C)cc2)s1,-19.0%,6.1%,6.4,4.8%,-10.1%,10.9%
CC(C)CC(NC(=O)OCc1ccccc1)C(=O)NC(Cc1ccccc1)C(=O)CCl (stereo not given),2.91µM*,10µM*,-99.7*,-101.7%,4.61µM*,/
SMILES,TDP1 cell noCPT,TGFb inhibitor,IL-1B inflam inh,HepG2 tox,TDP1 cell CPT,TDP1 inh
COc1ccccc1NC(=O)C(=O)NCC1CCCN1S(=O)(=O)c1cccs1 (stereo not given),?,?,-16.3,5.6%,?,-4.1%[0.505 µM]
CC1CCN(C(=O)c2cc3c(=O)n(C)c4cc(Cl)ccc4c3s2)CC1,-8.7%,12.4%,/,0.9%,1.6%,-9.3%
NCCC[C@@H](CC(=O)N[C@@H]1CCCC[C@H]1C(=O)N[C@H](CC(=O)N[C@@H](CCC(=O)O)CC(=O)O)Cc1ccccc1)NC(=O)C[C@H](Cc1ccccc1)NC(=O)[C@@H]1CNCC[C@H]1N,/,/,/,/,/,3.7%
O=C(O)c1ccc(-c2ccc(/C=N/Nc3ccc([N+](=O)[O-])cc3)o2)cc1,-25.6%,31.2%,5.2,-24.5%,?,1.3%
COc1ccc(-n2c(=O)c3ccc(C(=O)NCc4ccc(C)cc4)cc3n(Cc3ccc(F)cc3Cl)c2=O)cc1,-0.4%,-3.9%,/,-19.6%,5.6%,2.3%
CC(=O)c1cnc2nc(SCc3ccccc3)nn2c1C,9.6%,6.5%,-23.0,-1.2%,5.4%,/
CN(CC(=O)Nc1ccc2c(c1)OCCO2)Cc1nc2ccccc2c(=O)[nH]1,?,2.6%,-25.2,-2.8%,?,0.3%
O=S(=O)(NCCc1csc2nc(-c3ccc(Cl)cc3)nn12)c1ccc2c(c1)OCCO2,9.2µM*,-26.7%,/,-19.8%,14.6µM*,5.2%
O=C(CSc1cccc[n+]1[O-])Nc1ccc2c(c1)OCO2,?,-0.4%,-3.0,-2.8%,-16.9%,2.5%
Cc1cccc(OCC(=O)Nc2ccc3nc(Nc4cccc(C(F)(F)F)c4)cc(C)c3c2)c1,13µM*,-2.6%,/,-19.0%,20.6µM*,3.7%
Cc1ccc2nc(-c3ccc(NC(=O)COc4ccccc4C(C)(C)C)cc3)sc2c1,?,-2.7%,/,3.3%,-29.9%,-1.3%[12.3 µM]
Cc1ccc(C(=O)N2CCOCC2)cc1[N+](=O)[O-],-3.6%,-10.2%,24.9,-11.4%,-10.3%,2.6%
CCOCCCn1c(SCC(=O)Nc2ccc(OC)cc2)nc2ccccc2c1=O,18.4µM*,9.1%,-14.0,-18.3%,?,/
CC(=O)c1ccc(NC(=S)NC(C)c2ccc(Cl)cc2Cl)cc1 (stereo not given),29.1µM*,?,-72.6*,-20.7%,?,6.0%
O=C(CCCN1C(=O)S/C(=C\c2ccccc2)C1=O)NNC(=O)c1ccccc1O,9.2µM*,4.4%,28.8,-37.1%,11.6µM*,7.0%
Brc1ccc(Sc2cnc3ccccc3n2)cc1,-21.9%,3.0%,-11.5,-35.6%,-11.1%,-4.1%
COc1ccccc1OCCSc1nc2ccccc2n1CC(=O)N1CCOCC1,?,7.9%,/,-2.7%,-15.3%,5.7%
